The list is not random: actives were taken first. Their share in the collection is about 7.4%.
SMN2 splice up: increases expression of the SMN2 splice variant; HEK293 SMN2-luciferase splicing reporter, luminescence, 30-36 h; Potency, µM (doses to about 46.1 µM), for the others: at the top dose activity change, positive = activation, most hits filed as activators; hit rate 2.8% among 210,000; note: % of control where 0% means no effect; nearly all actives have a fitted effect of over 55% in size
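HEK293 cells carry an SMN2 minigene-luciferase reporter in which exon 7 inclusion puts luciferase in frame. Cells were seeded at 2000 cells/well, attached for 10-12 hours, then exposed to compounds for 30-36 hours at 37C before ONE-Glo luminescence.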
ELG1 genotox: inducers of genotoxicity in HEK293T ELG1-luciferase cells | HEK293T ELG1-luciferase reporter, luminescence, 16 h | AID 504466 | hit rate 1.3% among 330,000 | Potency, µM (series often up to 46 µM), for inactives: at the highest dose activity change, positive = activation, actives largely listed as activators; note: % of control where 0% means no effect; nearly all actives have a fitted effect of over 60% in size
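16 hr compound incubation (37 °C, 5% CO2) of HEK293T cells carrying luciferase-tagged ELG1; luciferase then measured by ONE-Glo luminescence after 30 min at RT.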
NPC1 promoter act: NPC1 promoter activation. hit rate 2.4% among 320,000. Potency, µM (titrated, usually from 9.22 µM), for inactives: at the top dose activation, usual class: activators. Huh7 NPC1 promoter luciferase reporter, 24 h; note: % of control where 0% means no effect; nearly all actives have a fitted effect of over 60% in size
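Huh7 reporter cells (NPC1 promoter driving luciferase) are dosed with compound for 24 h at 37 °C, 5% CO2; luciferase detection reagent is then added and luminescence measured after 10 min at ambient temperature.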
FLuc counter: inhibits or activates purified firefly luciferase, miR-21 counter-screen; P08659; purified FLuc, Km substrates, luminescence inhibition; Potency, µM (titrated, usually from 57.5 µM), for the others: top-dose activity change, negative = inhibition, usual class: inhibitors; hit rate 6.9% among 360,000; AID 588342;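 note: plate controls were vehicle for no effect and reference inhibitor for full effect; nearly all actives have a fitted effect of over 55% in size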
Target sequence (P08659 whole entry, looked up): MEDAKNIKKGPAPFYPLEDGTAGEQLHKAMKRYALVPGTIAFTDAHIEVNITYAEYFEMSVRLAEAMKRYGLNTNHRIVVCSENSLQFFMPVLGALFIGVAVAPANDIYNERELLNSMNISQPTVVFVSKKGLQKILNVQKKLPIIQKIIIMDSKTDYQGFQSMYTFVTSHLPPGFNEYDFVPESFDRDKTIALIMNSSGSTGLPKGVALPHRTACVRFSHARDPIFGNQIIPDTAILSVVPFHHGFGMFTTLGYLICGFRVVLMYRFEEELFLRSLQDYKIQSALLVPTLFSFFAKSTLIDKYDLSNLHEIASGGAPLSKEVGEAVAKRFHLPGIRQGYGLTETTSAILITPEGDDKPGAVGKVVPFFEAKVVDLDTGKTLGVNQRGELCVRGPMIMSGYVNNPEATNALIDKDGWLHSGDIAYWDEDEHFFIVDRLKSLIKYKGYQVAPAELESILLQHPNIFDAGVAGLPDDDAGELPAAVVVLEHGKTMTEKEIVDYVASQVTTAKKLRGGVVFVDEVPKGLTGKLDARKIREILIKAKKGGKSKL
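Purified P. pyralis luciferase, 10 nM final, with Km-level 10 uM D-luciferin and 10 uM ATP in 50 mM Tris acetate pH 7.5, 10 mM Mg acetate, 0.01% Tween-20, 0.05% BSA; 6-point qHTS titration about 60 µM downward; luminescence read.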
Rab9 prom act: activates the Rab9 promoter; Potency, µM (top dose mostly 9.22 µM), for the others: at the highest dose activation, negative = inhibition, actives largely listed as activators; AID 485297; hit rate 2.8% among 320,000; Huh7 Rab9 promoter-luciferase reporter, luminescence, 24 h; note: % of control where 0% means no effect; nearly all actives have a fitted effect of over 60% in size
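Stable Rab9-luc Huh7, 1500 cells/well, 2 h settle; cmpd in DMSO, 24 h, 37 °C/5% CO2; luciferase reagent 10 min RT; luminescence.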
* = called active by the depositor; ? = inconclusive; · = not tested or not shown; [ ] = remark or other dose. Calls come from the whole dose curve; as a rule, active = well fitted curve in the direction sought with a large enough effect; inconclusive = small, poorly fitted or top-dose-only effect, or another doubt; inactive = no such curve, though single readings can be large; an effect the other way counts as inactive or inconclusive. Potency is the fitted concentration of half-maximal effect.

SMILES	SMN2 splice up	ELG1 genotox	NPC1 promoter act	FLuc counter	Rab9 prom act
COc1ccc([C@]23Cc4cc(OC)c(OC)cc4C(O2)c2c(cc(-c4ccccc4)oc2=O)O3)cc1	·	·	0%[1.84 µM]	-14%[11.5 µM]	0%[1.84 µM]
COc1ccc(OCC(=O)N/N=C/C=C/c2ccccc2)cc1	9%	7%	1%	4.8µM*	-4%
COc1cccc(-c2cn3c(n2)sc2cc(C(=O)NCc4cccs4)ccc23)c1	·	·	·	0%	·
CSc1ncccc1C(=O)OCC(=O)c1cccs1	5%	0%	-4%	19µM*	-2%
O=C(NNC(=S)Nc1ccccc1Cl)c1ccccc1	·	?	2.5µM*	13µM*	1.6µM*
Cc1ccc(NC(=O)Nc2nnc(-c3ccccc3F)s2)cc1	·	9%	?	-12%	?
COc1ccc(NC(=O)COC(=O)c2c3c(nc4ccccc24)CCCC3)cc1Cl	-15%	-16%	1%	11µM*	-12%
O=C(NCCc1ccccc1)c1ccc2nc(-c3ccco3)c(-c3ccco3)nc2c1	-2%	-4%	0%	21µM*	7%
CN(C)S(=O)(=O)c1cccc(-n2sc3ccccc3c2=O)c1	8%	1%	10%	11µM*	?
COc1ccc(C(=O)OCC(=O)Nc2ccc(Cl)cn2)cc1	·	0%	-1%	-1%	5%
COc1ccc2nc(/C=N/NC(=O)[C@H](C)NC(=O)OC(C)(C)C)ccc2c1	?	?	12%	5.4µM*	17%
COCCN1CCN(C(=O)c2cc(COc3cc(C)ccc3C)on2)CC1	·	?	?	13µM*	2.2µM*
CCOc1ccc2c(ccc(/C=C\c3cc(C)c4cccnc4c3O)[n+]2C)c1	-21%[9.22 µM]	·	·	·	·
O=C(NCCCN1CCCCCC1)C(c1ccccc1)C1CCCCC1 (configuration not stated)	-9%	·	·	·	·
O=C(Nc1ccncc1)c1ccccc1F	-9%	-11%	-3%	-2%	-1%
O=C(O)COc1ccc(/C=C/C(=O)c2ccc3ccccc3c2)cc1	·	8%	3%	0.95µM*	14%
Cc1cccn2cc(COc3ccc(-c4ccccc4)cc3)nc12	·	?	?	9.5µM*	?
C#CCn1c(=O)cc(C)c2ccccc21	-8%	5%	-2%	2%	0%
CCOc1ccc(N(CC(=O)NCCSCc2ccccc2Cl)S(C)(=O)=O)cc1	·	-10%	2%	3%	1%
CC1CCc2c(sc3nc(-c4cc5ccccc5oc4=O)nc(Cl)c23)C1 (configuration not stated)	2%	·	·	2.4µM*	·
CCOC(=O)C1CCCN(c2ncnc3c2cnn3-c2cccc(C)c2)C1 (configuration not stated)	17%	?	24%	24µM*	28%
Cc1cccc(Nc2nnc(SCC(=O)NC(=O)CN3CCCC3=O)s2)c1	·	7%	-1%	9.5µM*	-5%
CC(C)(C)c1ccc(C(=O)N2CCN(C(=O)c3cccs3)CC2)cc1	·	-1%	·	·	·
O=C(Cc1nc2ccccc2[nH]1)c1ccc(Cl)cc1	·	16%	2.5µM*	6µM*	2.5µM*
O=C(COc1ccc(-c2ccccc2)cc1)N/N=C/c1cc(O)ccc1Br	2%[1.84 µM]	0%	0%	11µM*	1%
SMILES	SMN2 splice up	ELG1 genotox	NPC1 promoter act	FLuc counter	Rab9 prom act
CC(=O)c1cccc2c(O)c(C3=Nc4ccccc4C3=O)[nH]c12	0.56µM*	?	2.8µM*	3.4µM*	0.63µM*
O=C1CN(C(=O)COC(=O)COc2ccccc2)c2ccccc2N1	·	0%	·	·	·
Cc1cc(C)cc(NC(=O)c2ccc3c(c2)CCN3S(C)(=O)=O)c1	·	0%	0%	?	-5%
CCOc1ccccc1NC(=O)n1ncc2c(C)cccc21	·	4%	4µM*	7.6µM*	2.5µM*
COc1ccccc1NC(=O)Nc1ccc2c(c1)CCC2	·	13µM*	2.5µM*	3µM*	2.5µM*
C=CCN1C(=O)C(=O)N(Cc2nc3ccccc3s2)C1=O	·	?	-31%	8.5µM*	21%
Clc1ccc(-c2cnc3n2CCC3)cc1	-2%	12%	22%	13µM*	?
COc1nc(-c2ccc(C)cc2)ccc1-c1noc(-c2ccccc2Br)n1	1%	·	·	?	·
O=C(CCS(=O)(=O)c1ccccc1)Nc1ccc(S(=O)(=O)Nc2ncccn2)cc1	·	7%	-3%	-1%	1%
O=C(/C=C/c1ccc([N+](=O)[O-])cc1)c1cccs1	·	5%	-1%	-17%	12%
COc1ccc(/C=N/NC(=O)c2ccc3nc[nH]c3c2)c(OC)c1	·	-1%	-11%	17µM*	-2%
CCOC(=O)C1CCCN(C(=O)c2cc(-c3ccncc3)nc3ccccc23)C1 (configuration not stated)	·	-3%	-2%	-7%	-4%
COc1ccc(CCN(C)C(=O)C2CCCN(C3CCN(Cc4ccccc4)CC3)C2)cc1OC (configuration not stated)	·	-8%	0%	2%	0%
CCc1ccc2nc(N)sc2c1	20µM*	?	2.2µM*	11µM*	3.5µM*
CN(CCC#N)C(=O)CSc1ncnc2sc(-c3ccccc3)cc12	-22%	-1%	16%	11µM*	20%
COc1ccc(/C=C2\N=C(SC)N(c3ccccc3OC)C2=O)cc1	1.3µM*	-14%	-6%	?	?
CSCC(=O)N1CCc2ccc(NC(=O)c3ccccc3Cl)cc2C1	·	?	?	17µM*	?
Cc1ccn2cc(CSc3ccccc3N)nc2c1	?	?	2.2µM*	11µM*	0.63µM*
COc1ccc(NC2=NCCCCC2)cc1	·	-2%	1%	1%	-1%
COc1cccc(NC(=O)CSc2nnc(-c3cc(C)n(-c4ccccc4)c3C)o2)c1	-42%	15%	21%	12µM*	19%
Fc1ccccc1CSc1nnc(-c2cccnc2)o1	?	?	4µM*	17µM*	3.2µM*
O=C(Nc1ccc(N2CCCCC2)cc1)c1ccccn1	-77%	?	?	0.067µM*	?
CCCCN(C(=O)CNC(=O)c1cccs1)C(C(=O)NC1CCCC1)c1ccncc1 (configuration not stated)	·	5%	0%	7.6µM*	-4%
COc1cc(-c2cc(C(=O)Nc3ccc(O)cc3)c3ccccc3n2)cc(OC)c1OC	·	-10%	3%	?	-8%
O=C(CSc1ccc(Cl)cc1)N/N=C/c1ccc([N+](=O)[O-])o1	·	-3%	-11%	-2%	5%[1.84 µM]
Cc1ccc(Oc2ccccc2NC(=O)C2=COCCO2)cc1	·	0%	-8%	2%	-7%
N#CCSc1nnc(-c2sc3ccccc3c2Cl)o1	-23%	2%	1%	17µM*	12%
